From PubChem BioAssay (Tox21) come the findings set out here.

The nature of experiment [1]: A CellTox Green Cytotoxicity Assay to monitor cytotoxicity in HEK293 cells - 8 hour (AID 1224884). Also: nearly all actives have a fitted effect of over 35% in size. In outline:
(§1)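 Seeding of HEK293 cells together with cytotoxicity dye preceded a 5 h incubation at 37 C/5% CO2. Test compounds in DMSO were then added and fluorescence monitored across 40 h.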

Experiment [2] is described as follows: qHTS RealTime-Glo MT Cell Viability Assay in HEK293 cells - 24 hour (AID 1224886). Also: potency is read from the fitted curve at half-maximal effect; nearly all actives have a fitted effect of over 50% in size. In outline:
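Tox21 10K qHTS, HEK293, 600 cells/well, RealTime-Glo reagent co-dispensed with cells; 5 h preincubation, compound by pintool, 37 C, luminescence at 0–40 h.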
On the technique in general: Quantitative high-throughput screening tests each substance at several concentrations.

Experiment [3] can be described thus: qHTS RealTime-Glo MT Cell Viability Assay in HEK293 cells - 8 hour (AID 1224887). Also: nearly all actives have a fitted effect of over 50% in size. Also: potency is read from the fitted curve at half-maximal effect. In outline:
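Tox21 screen in HEK293 using RealTime-Glo MT chemistry, with cells and reagent co-dispensed. Luminescence proportional to viable cell number was captured at intervals during 40 h compound exposure at 37 C.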

Experiment [4] is described as follows: A CellTox Green Cytotoxicity Assay to monitor cytotoxicity in HEK293 cells - 16 hour (AID 1224888). Also: nearly all actives have a fitted effect of over 35% in size. In outline:
as §1

Experiment [5] in a line: qHTS RealTime-Glo MT Cell Viability Assay in HepG2 cells - 0 hour (AID 1224889). Also: nearly all actives have a fitted effect of over 50% in size. Also: potency is read from the fitted curve at half-maximal effect. The method in brief: (§2)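 Cells + NanoLuc/prosubstrate dispensed (600 cells/well) → 5 h at 37 C/5% CO2 → compounds in DMSO transferred → 40 h incubation at 37 C, luminescence read at 0, 8, 16, 24, 32, 40 h.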
A short description of experiment [6]: A CellTox Green Cytotoxicity Assay to monitor cytotoxicity in HepG2 cells - 8 hour (AID 1224890). Also: nearly all actives have a fitted effect of over 45% in size. The method in brief: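 Nonlytic assay: viable cells exclude the dye, so fluorescence scales with cell death. HepG2 at 600 cells/well, compounds added after 5 h, signal read across 40 h.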
Experiment [7] in a line: qHTS assay to identify small molecule antagonists of the estrogen receptor alpha (ER-alpha) signaling pathway using the BG1 cell line in the presence of 0.1 nM 17-beta-estradiol - cell viability counter screen (AID 1259241). Also: nearly all actives have a fitted effect of over 40% in size. In outline:
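VM7Luc4E2 cells (endogenous full-length ER-alpha, 4xERE-luciferase), cultured 5 days in charcoal-stripped serum, exposed to compounds with 0.1 nM 17beta-estradiol (final) for 22 hr at 37C. Viability read in same wells as live-cell protease fluorescence after 30 min.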

Experiment [8] can be described thus: qHTS assay to identify small molecule antagonists of the androgen receptor (AR) signaling pathway using the MDA cell line in the presence of 0.5 nM R1881 - cell viability counter screen (AID 1259242). Also: nearly all actives have a fitted effect of over 45% in size. The method in brief: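 R1881 at 0.5 nM final stimulated MDA-kb2 cells during 16 hr compound treatment at 37C. Cytotoxicity read: CellTiter-Fluor fluorescence after 30 min.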

For experiment [9], the target named is Androgen receptor (Homo sapiens) (UniProt P10275). As to the kind of experiment: qHTS assay to identify small molecule antagonists of the androgen receptor (AR) signaling pathway using the MDA cell line in the presence of 0.5 nM R1881 (AID 1259243). Also: nearly all actives have a fitted effect of over 50% in size. Also: potency is read from the fitted curve at half-maximal effect. The method in brief: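 We exposed MDA-kb2 cells to compounds under 0.5 nM R1881 stimulation for 16 hr at 37C and quantified MMTV-driven luciferase by luminescence.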
Androgen receptor (Homo sapiens), sequence (P10275 whole entry, looked up): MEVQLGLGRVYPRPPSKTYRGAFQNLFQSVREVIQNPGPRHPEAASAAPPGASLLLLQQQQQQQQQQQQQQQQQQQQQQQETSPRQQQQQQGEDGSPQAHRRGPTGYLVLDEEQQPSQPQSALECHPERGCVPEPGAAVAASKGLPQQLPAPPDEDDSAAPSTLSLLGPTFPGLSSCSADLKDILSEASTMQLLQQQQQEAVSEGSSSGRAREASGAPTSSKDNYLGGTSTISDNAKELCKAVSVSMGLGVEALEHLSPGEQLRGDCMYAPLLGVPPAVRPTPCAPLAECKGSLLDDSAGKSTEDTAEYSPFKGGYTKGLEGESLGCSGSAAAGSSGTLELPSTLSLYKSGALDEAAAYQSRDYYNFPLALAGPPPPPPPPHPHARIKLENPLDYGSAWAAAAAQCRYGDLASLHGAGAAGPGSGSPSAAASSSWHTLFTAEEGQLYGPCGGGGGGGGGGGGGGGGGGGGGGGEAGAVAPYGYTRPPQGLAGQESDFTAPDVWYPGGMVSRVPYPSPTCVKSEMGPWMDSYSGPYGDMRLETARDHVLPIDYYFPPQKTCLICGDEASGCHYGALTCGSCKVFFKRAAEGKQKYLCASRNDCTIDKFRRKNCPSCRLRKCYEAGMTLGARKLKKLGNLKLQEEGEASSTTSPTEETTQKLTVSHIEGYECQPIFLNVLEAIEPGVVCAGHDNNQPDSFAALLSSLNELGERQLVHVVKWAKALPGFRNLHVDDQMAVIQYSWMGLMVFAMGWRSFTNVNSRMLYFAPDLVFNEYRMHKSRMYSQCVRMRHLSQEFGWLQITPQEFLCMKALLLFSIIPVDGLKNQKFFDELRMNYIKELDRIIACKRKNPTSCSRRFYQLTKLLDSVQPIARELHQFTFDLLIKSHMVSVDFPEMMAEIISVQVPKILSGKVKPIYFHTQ

The target in experiment [10] is Estrogen receptor (Homo sapiens) (UniProt P03372). Kind of experiment: qHTS assay to identify small molecule antagonists of the estrogen receptor alpha (ER-alpha) signaling pathway using the BG1 cell line in the presence of 0.1 nM 17-beta-estradiol (AID 1259244). Also: nearly all actives have a fitted effect of over 50% in size. The method in brief:
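VM7Luc4E2; 4xERE-luciferase; 0.1 nM E2 final; 22 h co-incubation, 37C; ONE-Glo luminescence after 30 min at room temperature.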

Experiment [11] in a line: qHTS assay to identify small molecule HDAC inhibitors (AID 1259364).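 Also: wild-type HCT-116 cells with endogenous class I/II HDAC activity; top concentration of the series differs between compounds; nearly all actives have a fitted effect of over 45% in size.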 The method in brief: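 Relative class I and II HDAC activity is taken from the luminogenic signal in HCT-116 cells, with compound exposure 2 hr and reagent development 30 min at room temperature.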
A short description of experiment [12]: qHTS assay to identify small molecule HDAC inhibitors - cell viability counter screen (AID 1259365). The method in brief: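 Wild-type HCT-116 cells, 1,500/well, cultured overnight, then compound-treated 2 h at 37 C. Viability measured as ATP luminescence with CellTiter-Glo after 30 min at room temperature.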
Experiment [13] in a line: qHTS assay to identify small molecule antagonists of the sonic hedgehog signaling (Shh) pathway - cell viability counter screen (AID 1259367). Also: nearly all actives have a fitted effect of over 55% in size. The method in brief: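 NIH/3T3-derived Gli1-Luc reporter cells (2,000 per well) rested 4 hr at 37 C, then received DMSO compounds plus conditioned medium. After 23 hr of treatment, CellTiter-Fluor was added for 1 hr at 37C and fluorescence read.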

A short description of experiment [14]: qHTS assay to identify small molecule agonists of the sonic hedgehog signaling (Shh) pathway (AID 1259368; calls by dose curve;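 also: NIH/3T3-derived 3T3Gli1-Luc cells carrying a stable Gli1-driven firefly luciferase reporter; series mostly up to about 92 µM; nearly all actives have a fitted effect of over 15% in size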). The method in brief: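 Mouse fibroblast (NIH/3T3) reporter cells with stably integrated Gli1-Luc were treated 24 hr with compound; firefly luciferase luminescence served as the read-out.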
The nature of experiment [15]: qHTS assay to identify small molecule antagonists of the sonic hedgehog signaling (Shh) pathway (AID 1259369; calls by dose curve; also: nearly all actives have a fitted effect of over 45% in size; also: potency is read from the fitted curve at half-maximal effect). The method in brief:
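Conditioned medium drives Shh signalling in 3T3Gli1-Luc cells; compounds in DMSO co-applied, 24hr at 37 C, then luciferase luminescence.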

A short description of experiment [16]: qHTS RealTime-Glo MT Cell Viability Assay in HepG2 cells - 16 hour (AID 1224885). Also: nearly all actives have a fitted effect of over 50% in size. Also: potency is read from the fitted curve at half-maximal effect. In outline: as §2
The nature of experiment [17]: qHTS assay to identify small molecule phospholipidosis (PLD) inducers (AID 1259344; active = well fitted curve in the direction sought with a large enough effect; an effect the other way counts as inactive or inconclusive). The method in brief:
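HepG2 cells on collagen I, attached 4 h at 37 C, were co-treated with compound and LipidTOX Red dye for 24 h at 37 C, then fixed with paraformaldehyde plus Hoechst 33342 and imaged by high-content microscopy for phospholipid accumulation.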

Experiment [18] in a line: qHTS assay to identify small molecule agonists of the sonic hedgehog signaling (Shh) pathway - cell viability counter screen (AID 1259366). Also: nearly all actives have a fitted effect of over 50% in size. The method in brief: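 NIH/3T3-derived Gli1-Luc reporter cells, 2,000 per well, received compound after 4 h and were treated about 23 h at 37C. Viability measured in the same wells by CellTiter-Fluor fluorescence after 1 h.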
Experiment [19] addresses Estrogen receptor beta (Homo sapiens) (UniProt Q92731). Kind of experiment: qHTS assay to identify small molecule agonists of the estrogen receptor beta (ER-beta) signaling pathway (AID 1259377; active = well fitted activation curve with a large enough effect in the signal ratio in the repeat runs, not every such curve was filed as active; the % refers to the signal ratio). The method in brief: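 ER-beta-UAS-bla HEK293T cells in medium with 2% charcoal-stripped FBS were exposed to compounds for 16 h at 37C. Beta-lactamase reporter activity was read as fluorescence after 2 h with LiveBLAzer B/G FRET substrate at room temperature.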

Experiment [20] has the same target. As to the kind of experiment: qHTS assay to identify small molecule antagonists of the estrogen receptor beta (ER-beta) signaling pathway (AID 1259378; active = well fitted inhibition curve with a large enough effect in the signal ratio in the repeat runs, not every such curve was filed as active; the % refers to the signal ratio; also: potency is read from the fitted curve at half-maximal effect). The method in brief:
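ER-beta-UAS-bla HEK293T (GripTite) cells in 2% charcoal-stripped FBS medium were preincubated 6 hr at 37C, dosed with compound, then stimulated with 1 nM E2 (final) for 16 hr; beta-lactamase reporter read by B/G FRET fluorescence after 2 hr substrate loading.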

SMILES strings stand for the structures. Unmarked numbers belong to inactive results. Inconclusive results are not listed. Active and inactive are the calls of the source. Unless noted, calls follow the shape of the dose curve; as a rule, active = well fitted curve in the direction sought with a large enough effect in the repeat runs; inconclusive = weak or mixed curves; inactive = no such curve, though single readings can be large; an effect the other way counts as inactive or inconclusive.

Estrogen receptor (Homo sapiens), sequence (P03372 whole entry, looked up): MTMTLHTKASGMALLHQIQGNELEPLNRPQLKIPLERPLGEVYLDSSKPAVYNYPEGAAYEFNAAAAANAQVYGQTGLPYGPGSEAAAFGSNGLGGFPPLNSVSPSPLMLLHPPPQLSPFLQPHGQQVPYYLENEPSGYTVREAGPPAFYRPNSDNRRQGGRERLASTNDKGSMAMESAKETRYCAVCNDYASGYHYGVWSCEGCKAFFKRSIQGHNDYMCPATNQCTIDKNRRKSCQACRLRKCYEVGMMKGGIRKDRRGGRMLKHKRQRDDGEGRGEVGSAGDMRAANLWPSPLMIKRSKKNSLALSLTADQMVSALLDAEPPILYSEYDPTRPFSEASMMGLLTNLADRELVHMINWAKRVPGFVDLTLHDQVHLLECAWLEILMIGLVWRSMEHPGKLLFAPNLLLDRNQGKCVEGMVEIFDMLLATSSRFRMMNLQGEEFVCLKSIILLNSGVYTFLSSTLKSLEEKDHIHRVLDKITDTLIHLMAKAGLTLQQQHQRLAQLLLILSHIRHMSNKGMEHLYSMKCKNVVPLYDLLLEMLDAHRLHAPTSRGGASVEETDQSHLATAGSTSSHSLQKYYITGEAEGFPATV
Estrogen receptor beta (Homo sapiens), sequence (Q92731 whole entry, looked up): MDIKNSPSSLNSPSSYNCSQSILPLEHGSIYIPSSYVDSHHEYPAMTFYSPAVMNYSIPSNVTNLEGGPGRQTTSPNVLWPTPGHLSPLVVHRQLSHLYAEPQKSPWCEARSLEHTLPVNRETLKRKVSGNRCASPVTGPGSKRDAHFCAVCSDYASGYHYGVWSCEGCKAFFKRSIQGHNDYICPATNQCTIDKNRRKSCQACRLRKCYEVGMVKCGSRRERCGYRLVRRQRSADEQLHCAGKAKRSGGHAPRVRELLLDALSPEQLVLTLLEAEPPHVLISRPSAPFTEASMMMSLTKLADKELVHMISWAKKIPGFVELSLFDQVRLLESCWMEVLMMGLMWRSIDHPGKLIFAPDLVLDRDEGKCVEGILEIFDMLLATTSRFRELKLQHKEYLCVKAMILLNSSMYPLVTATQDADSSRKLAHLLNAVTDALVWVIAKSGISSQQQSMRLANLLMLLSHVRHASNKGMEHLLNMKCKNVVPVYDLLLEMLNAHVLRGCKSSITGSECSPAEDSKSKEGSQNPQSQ

Consider `C[C@H]1O[C@@H](O[C@H]2CC[C@@]3(C)[C@H](CC[C@@H]4[C@@H]3C[C@@H](O)[C@]3(C)[C@@H](C5=CC(=O)OC5)CC[C@]43O)C2)C[C@H](O)[C@@H]1O[C@H]1C[C@H](O)[C@H](O[C@H]2C[C@H](O)[C@H](O[C@@H]3O[C@H](CO)[C@@H](O)[C@H](O)[C@H]3O)[C@@H](C)O2)[C@@H](C)O1`, for which the Potency result in experiment [1], in experiment [3], in [4], in experiment [5], in experiment [6] and in experiment [7] was “inactive” in each case. Moreover, the Potency result in experiment [8], in experiment [9], in experiment [10], in [11], in experiment [12] and in [13] was “inactive” in each case. Besides, the Potency entry in experiment [14] and in experiment [15] was “inactive” each time. Also, in experiment [2], the Potency was 0.268 µM (active).

Consider `c1ccc(-c2ccc(C(c3ccccc3)n3ccnc3)cc2)cc1` (centres undefined), for which the Potency entry in experiment [1], in experiment [16], in [4], in experiment [5], in experiment [6] and in [7] was “inactive” throughout. In addition, the Potency result in experiment [8], in experiment [10], in experiment [17], in experiment [11], in experiment [12] and in [18] was “inactive” each time. In addition, the Potency result in experiment [13] and in [14] was “inactive” each time.

In the case of `Cn1ccnc1`, the Potency entry in [1], in experiment [16], in experiment [4], in experiment [5], in [6] and in experiment [7] was “inactive” throughout. Also, the Potency entry in [8], in experiment [10], in experiment [11], in [12], in experiment [13] and in experiment [14] was “inactive” each time. For the same molecule, the Potency result in experiment [15] and in experiment [20] was “inactive” each time. In [19], the molecule was classed as inactive.

As to `CC(C)=NNC(N)=S`, the Potency entry in experiment [1], in experiment [16], in [4], in experiment [5], in experiment [7] and in experiment [8] was “inactive” each time. For the same molecule, the Potency result in experiment [10], in [11], in [12], in [18] and in experiment [14] was “inactive” each time. Besides, the Potency in experiment [15] is 13.7 µM (active). In addition, the molecule was classed as inactive in experiment [19].

Turning to `Cc1cc(F)ccc1-c1cc(N2CC[C@@H](O)[C@H]2CO)ncc1N(C)C(=O)C(C)(C)c1cc(C(F)(F)F)cc(C(F)(F)F)c1`, the Potency entry in experiment [1], in experiment [7], in experiment [8], in experiment [11], in [12] and in experiment [14] was “inactive” in each case. Besides, the Potency is 38.3 µM (active) in experiment [16]; 34.1 µM (active) in experiment [3]; 1.71 µM (active) in [5]; 38 µM (active) in experiment [9]; 19 µM (active) in [20].

Consider `O=C1c2ccccc2C(=O)c2c(Cl)cccc21`, for which the Potency result in [1], in [16], in experiment [4], in experiment [5], in [6] and in experiment [7] was “inactive” in each case. For the same molecule, the Potency result in experiment [8], in experiment [10], in [12], in [18], in experiment [13] and in experiment [14] was “inactive” each time. Further, the Potency result in [15] is “inactive”.

For the molecule `O=C1OC(=O)c2cc(-c3ccc4c(c3)C(=O)OC4=O)ccc21`, the Potency result in [1], in experiment [16], in experiment [3], in experiment [4], in [5] and in experiment [6] was “inactive” in each case. In addition, the Potency entry in experiment [7], in [8], in experiment [10], in [11] and in [14] was “inactive” in each case. Also, in experiment [15], the Potency was 17.2 µM (active). Besides, in experiment [19], the molecule was called inactive.
